TRHR agonist: qHTS for Small Molecule Agonists and Allosteric Enhancers of Human TRH Receptor: Primary Screen for Agonists. Thyrotropin-releasing hormone receptor (Homo sapiens), P34981. activation, % at 2 µM. TRHR cells, calcium flux fluo-8, FDSS agonist mode. 360,000 tested, 0.18% active
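Agonist-mode FDSS calcium read (Ex 480/Em 530, 1 s cycles) in 1536-well TRHR cells with fluo-8 dye, after 10-cycle baseline and 23 nL compound addition; TRH at EC20 (10 nM final) added afterwards for the enhancer phase.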
D1 antag: Antagonist of Human D 1 Dopamine Receptor: qHTS; 360,000 tested, 3.2% active; HEK293 TREx D1 cells, calcium flux, dopamine EC80; stronger effect = lower value; AID 504652, 2011; activity change, negative = inhibition, % at 10 µM; D(1A) dopamine receptor (Homo sapiens), P21728; in the data active = activity change below about -30%
Target sequence (P21728 whole entry, looked up): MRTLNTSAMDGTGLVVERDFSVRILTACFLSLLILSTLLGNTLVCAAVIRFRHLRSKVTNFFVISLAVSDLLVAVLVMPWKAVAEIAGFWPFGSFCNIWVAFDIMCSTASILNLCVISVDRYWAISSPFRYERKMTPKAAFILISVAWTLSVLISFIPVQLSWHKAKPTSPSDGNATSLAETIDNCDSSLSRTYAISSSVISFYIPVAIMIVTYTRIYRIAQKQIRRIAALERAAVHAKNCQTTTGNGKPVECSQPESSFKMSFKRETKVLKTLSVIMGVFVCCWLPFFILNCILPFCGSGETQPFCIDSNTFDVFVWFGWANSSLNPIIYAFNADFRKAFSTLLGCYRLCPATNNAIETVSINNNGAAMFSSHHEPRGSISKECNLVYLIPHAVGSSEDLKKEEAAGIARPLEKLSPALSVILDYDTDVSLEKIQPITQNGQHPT
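Cells carrying a force-coupled, tetracycline-inducible human D1 receptor report calcium flux. Each well gets a 10 s baseline, compound with 180 s monitoring, then an EC80 dopamine stimulus with a second 180 s kinetic read.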
USP1-UAF1 inh: Inhibitors of USP1/UAF1: Primary Screen; Ubiquitin carboxyl-terminal hydrolase 1 (Homo sapiens), O94782; recombinant USP1/UAF1, Ub-Rhodamine cleavage fluorescence; Potency, µM (doses to about 57.1 µM), actives largely listed as inhibitors; 390,000 tested, 0.23% active; active = well fitted inhibition curve with a large enough effect; inconclusive = small, poorly fitted or top-dose-only effect; inactive = no such curve, though single readings can be large or run the other way; also: nearly all actives have a fitted effect of over 60% in size
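1 nM enzyme complex + cpd, 15 min RT; start with Ub-Rho 150nM final; kinetic fluorescence ex 480/em 540, 6 reads q60 s. Buffer 50mM HEPES pH 7.8, 0.5mM EDTA, 0.1 mg/ml BSA, 1mM TCEP, 0.01% Tween-20.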
D1 PAM: Potentiators of Human D1 Dopamine Receptor: qHTS; D(1A) dopamine receptor (Homo sapiens), P21728; HEK293 TREx D1 cells, calcium flux, dopamine EC20 potentiation; potentiation, % at 10 µM; 360,000 tested, 0.036% active; AID 504651, 2011; in the data active = potentiation above about 30%
D1 agonist: Allosteric Agonists of the Human D1 Dopamine Receptor: qHTS. D(1A) dopamine receptor (Homo sapiens), P21728. 360,000 tested, 1% active. HEK293 T-REx D1 cells, calcium flux, agonist mode. activation, % at 2 µM
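Agonism was scored from calcium flux recorded over 180 s (1 read/s) after pintool compound addition, following a 10-cycle baseline. Cells were inducible force-coupled HEK293 TREx D1, plated overnight at 30 C and loaded with no-wash calcium dye.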
TRHR PAM: qHTS for Small Molecule Agonists and Allosteric Enhancers of Human TRH Receptor: Primary Screen for Enhancers. Thyrotropin-releasing hormone receptor (Homo sapiens), P34981. TRHR cells, fluo-8 calcium fluorescence, EC20 TRH enhancement. enhancement, % at 2 µM. 360,000 tested, 0.66% active. AID 493056, 2011; in the data active = enhancement above about 30%
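TRHR-expressing cells loaded with fluo-8 calcium dye were read kinetically (ex 480/em 530) during compound addition, then stimulated with an EC20 of TRH (10 nM final). Enhancement of the Gq-mediated intracellular calcium response was scored.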
Each line names hits and unclear results; the compound was inactive in the other large screens. This is a sample that favours compounds with a hit; in the whole collection about 4.4% have one here. Rule as the data show it, unless noted: active = activation above about 30%; inactive = the rest.

O=C(CNC(=O)c1ccccc1Cl)OC(C(=O)Nc1cc(C(F)(F)F)ccc1Cl)c1ccccc1 (centres undefined)	none (no result: USP1-UAF1 inh)
CCN1CCN(Cc2c(O)ccc3oc(C)c(C(=O)Nc4cccc(C(F)(F)F)c4)c23)CC1	D1 agonist 50
CCOC(=O)C1[C@H]2C(=O)N(C(C)c3ccc(OC)cc3)C[C@]23C=C[C@H]1O3 (some centres undefined)	D1 antag -41
Cc1cccc(C(=O)Nc2c3c(nn2C(C)(C)C)CS(=O)(=O)C3)c1	none
CCOc1ccc(NC(=O)CSc2nnnn2C2CCCC2)cc1	D1 agonist 47.4 (no result: D1 PAM)
CCN(Cc1ccccc1)S(=O)(=O)c1ccc(C(=O)N(CCCN(C)C)c2nc3cc4c(cc3s2)OCCO4)cc1	D1 antag -41
Cc1ccc(C)c(NC(=O)CN2C(=O)COc3ccc(S(=O)(=O)N4CCCC4)cc32)c1	USP1-UAF1 inh inconclusive
Cc1cccc(C(=O)NNC(=S)NC(=O)c2ccccc2)c1	none (no result: TRHR agonist, D1 antag, D1 PAM, D1 agonist, TRHR PAM)
CCOC(=O)c1ccccc1NC(=O)c1sc2nc3n(c(=O)c2c1C)CCCCC3	none
CCOc1ccc(C(C)=O)cc1CSC(=N)N	none
Cc1cccc(C)c1OCC(=O)NC1CC1	D1 antag -47
Cc1ccc(C)c(N(C)C(=O)c2cn(C)c(=O)c3ccccc23)c1	none
Fc1ccc(C2=NN(c3ccccc3)C(c3ccco3)C2)cc1 (centres undefined)	none
Nc1nonc1-n1nnc(C(=O)N/N=C/c2ccc(Br)cc2)c1-c1ccc2c(c1)OCO2	D1 agonist 47
CCOC(=O)c1ccc(NC(=O)Nc2ccc(Cl)cn2)cc1	D1 antag -33
C/C(=N\NC(=O)c1c(Cl)c(C)nn1C)c1ccc(NC(=O)COc2ccc(Cl)cc2C)cc1	D1 antag -41
CCOc1c(Cl)cc(CNc2ccc(S(N)(=O)=O)cc2)cc1OC	D1 antag -41
Cc1ccc(NC(=O)c2nnn(-c3cccc(C(F)(F)F)c3)c2N)cc1	none
CNCc1c(OCc2ccc(F)cc2)ccc2ccccc12	D1 antag -33
CC(Oc1ccc(F)cc1)C(=O)Nc1cc(-c2ccc(F)c(F)c2)no1 (centres undefined)	D1 antag -41.3, D1 agonist 110.8
CC(C)N(C(=O)CSc1cn(CC(=O)N2CCCCCC2)c2ccccc12)C(C)C	none
Cc1c(C(=O)N2CCOCC2)c(S(=O)(=O)Nc2cccc(C#N)c2)c(C)n1C	D1 antag -49
O=C1CN(C(=O)Nc2ccccc2Cl)C(c2ccccc2)c2c(sc3c2CCCC3)N1 (centres undefined)	none
Cc1c(Cl)cccc1NC(=O)Cn1cc(C(=O)C2CCCCC2)c2ccccc21	USP1-UAF1 inh inconclusive
CNC(=S)N(Cc1ccc(OC)cc1)C1CC(=O)N(c2ccc(OC)cc2)C1=O (centres undefined)	D1 antag -36
Cc1ccc(C)c(-n2cc(CNCCCn3cccn3)c(-c3ccccc3)n2)c1	D1 agonist 40.0
CC(=O)c1ccc(N2CCN(S(=O)(=O)c3c(C(=O)N4CCCC4)c(C)n(C)c3C)CC2)cc1	none
COC(=O)c1ccc(NS(=O)(=O)c2ccccc2)o1	D1 antag -32.8
COc1ccc(N2CCN(C(=O)c3c(C)oc4ncn(CC(C)C)c(=O)c34)CC2)cc1	none
O=C(NC(=S)NNC(=O)c1ccccc1O)c1ccccc1	none
COc1cc(NS(=O)(=O)c2ccc(C(=O)O)cc2)c2nc(C)ccc2c1	none (no result: USP1-UAF1 inh)
Cc1c(OC(=O)CNC(=O)OC(C)(C)C)ccc2c3c(c(=O)oc12)CCC3	D1 antag -43
O=C(c1ccncc1)c1ccc(NC(=O)c2cccs2)cc1	D1 antag -35
O=C1C(=O)c2c(ccc3ccccc23)-c2ccccc21	USP1-UAF1 inh 4µM (no result: TRHR agonist, D1 antag, D1 PAM, D1 agonist, TRHR PAM)
CC(C)(C)n1nc(C2CC2)cc1NC(=O)Nc1ccc(Cl)cc1	D1 antag -41
Clc1ccc(OCCN2CCOCC2)cc1	TRHR PAM 36.0
Cc1cccc(CCN2C(Nc3ccccc3)=NC[C@@H]2CC(C)C)c1	TRHR agonist 40.7, D1 agonist 214.9
Cc1ccccc1Cn1c(CN2CCC(C(=O)NCc3cccnc3)CC2)cc2ccccc21	none
Cc1ccc(Cn2nc(C)c(NC(=O)CSc3nc4c(c(C(F)(F)F)n3)CCc3ccccc3-4)c2C)cc1	D1 antag -86
COc1ccc(NC(=O)Nc2cccs2)cn1	USP1-UAF1 inh inconclusive
Cc1cc(C(=O)N2CCCC(Nc3ccccc3)C2)c2ccc(F)cc2n1 (centres undefined)	D1 antag -33.3
CC(=O)c1cccc(NC(=O)Nc2csc3c2CCCC3)c1	none
CCCCn1c(C)cc2c(c1=O)[C@H]1O[C@](CCCC)(Cc3c1ccc1ccccc31)O2	none (no result: USP1-UAF1 inh)
O=C(Cn1c(SCCOc2ccccc2Cl)nc2ccccc21)N1CCOCC1	none
COc1cc(OC)c(C(=O)NCc2nc(-c3ccccc3)no2)cc1OC	none
Cc1ccccc1Cn1c2ccccc2c2cnn(CC(=O)NCCCc3ccccc3)c(=O)c21	none
O=C(O)C(c1ccccc1)N1C(=O)/C(=C\c2ccc(-c3ccc(Br)cc3)o2)SC1=S (centres undefined)	D1 agonist 66
CN1/C(=C/C(=O)COC(=O)CN2C(=O)C3CC=CCC3C2=O)C(C)(C)c2ccccc21 (centres undefined)	none (no result: TRHR agonist, D1 antag, D1 PAM, D1 agonist, TRHR PAM)
O=C(Nc1ccc(F)cc1)Nc1csc2c1CCCC2	D1 antag -32
COc1ccc(Nc2nc(Nc3ccc(OC)cc3OC)nc(N3CCOCC3)n2)c(OC)c1	none
COc1ccc(CNC(=O)CS(=O)(=O)Cc2nc(-c3ccc(OC)cc3)oc2C)cc1	none
Cc1nnc2c3ccccc3c(-c3ccc(O)cc3)nn12	none

Source: PubChem BioAssay
